GASC-1 inh – inhibitors of GASC-1 histone demethylase, primary screen, biochemical, fluorescence, DELFIA europium; GST-JMJD2C(1-420) H3K9me3 demethylation; inhibition, % at 2.35 µM; 330,000 compounds, 0.069% hits;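 active means more than half of a compound's replicate wells show inhibition beyond 50%, single wells judged on their own value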;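 further: signal counts dimethyl H3K9 product captured on neutravidin plate; 0% = median of DMSO wells and 100% = 0.3 times that DMSO median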
Target sequence (Q9H3R0 1-420 limits assumed): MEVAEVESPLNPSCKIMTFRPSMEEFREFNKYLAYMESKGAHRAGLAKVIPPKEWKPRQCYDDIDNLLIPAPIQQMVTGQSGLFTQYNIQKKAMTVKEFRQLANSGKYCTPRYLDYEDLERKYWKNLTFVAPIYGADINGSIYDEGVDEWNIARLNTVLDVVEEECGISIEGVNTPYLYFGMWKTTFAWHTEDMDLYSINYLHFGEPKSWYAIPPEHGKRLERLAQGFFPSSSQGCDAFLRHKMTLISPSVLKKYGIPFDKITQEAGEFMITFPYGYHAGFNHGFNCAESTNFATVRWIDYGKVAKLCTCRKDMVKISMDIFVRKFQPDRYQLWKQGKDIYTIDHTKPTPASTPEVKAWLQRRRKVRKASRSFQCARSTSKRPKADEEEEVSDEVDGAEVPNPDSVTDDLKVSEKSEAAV
PolyA inh – polyadenylation inhibitors in yeast reporter cells, primary screen, luminescence, S. cerevisiae; S. cerevisiae SKY197-pL101 polyadenylation reporter, beta-gal luminescence; efflux-impaired pdr1/pdr3 knockout yeast; score 100 = 6 SD above DMSO; activity score, % at 12 µM; 300,000 compounds, 0.02% hits; AID 1875, 2009;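 active means lowest replicate activity score at least 50, where 100 means six control SD above control mean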;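 further: yeast exposed to compound for 9 h at 30 °C; higher score means more reporter readthrough which indicates perturbed polyadenylation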
ABCB6 inh MLPCN – ABCB6 transporter inhibitors, primary screen, K562-ABCB6 cells, flow cytometry, MLPCN library | fluorescence ratio to DMSO, % at 10 µM | AID 602162, 2011 | 360,000 compounds, 0.19% hits | ATP-binding cassette sub-family B member 6 (Homo sapiens), Q9NP58 | K562-ABCB6 porphyrin accumulation, 1 h; stronger effect = lower value;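 active means fluorescence ratio to DMSO below 75%, the collection mean minus 3 SD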;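 further: signal is porphyrin accumulated inside mitochondria; 100% equals median channel fluorescence of DMSO control wells; lower ratio means ABCB6 inhibition with less porphyrin fluorescence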
VLA-4 inh – inhibition in human VLA-4 binding assay, primary screen, VLA-4 allosteric modulator project, MLPCN library, flow cytometry, VLA-4 expressing cells | ligand binding flow cytometry | inhibition, % (about 7 µM as worked out from the volumes in the protocol) | 330,000 compounds, 0.2% hits | AID 2557, 2010; in the data active means inhibition above about 50%
VLA-4 mod pick – retest of VLA-4 allosteric modulators, confirmation, cell-based, cherry-picked plates, U937, HUTS-21 LIBS antibody; shares compounds with VLA-4 inh; U937 cells, HUTS-21 LIBS mAb binding, flow cytometry; LDV ligand present at threefold Kd; inhibition, % at 6.7 µM; 1,300 compounds, 2% hits; AID 2813, 2010; in the data active means inhibition above about 40%;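 further: 0% = ligand without compound and 100% = no ligand background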
An asterisk follows results filed as active; · = not tested or not shown; ! = repeats disagree. Hits are enriched below; roughly 0.44% of the tested compounds scored in any of these assays.

SMILES | GASC-1 inh | PolyA inh | ABCB6 inh MLPCN | VLA-4 inh | VLA-4 mod pick
Cc1ccc([C@@H]2CC=C(C(=O)O)[C@H](c3ccc(Br)cc3)N2S(=O)(=O)c2ccc(C)cc2)cc1 | · | · | 100 | 18 | ·
O=C(CSCc1cccc(Br)c1)N=Nc1c(O)[nH]c2ccccc12 | 5 | 3 | 99 | 57* | -15
Cc1noc(C)c1CSc1ncnc2sc3c(c12)CCCCC3 | 7 | -4 | 98 | 42 | 0
CCCCCCCCOC(=O)c1ccc(N)cc1 | 2 | -16 | 86 | 50* | 7
COc1cccc(-n2c(Cc3cc(=O)[nH]c(=O)[nH]3)nnc2SCC(=O)N2CCC(C)CC2)c1 | -5 | 7 | 112 | 17 | 5
Clc1ccc(CSc2nncn2-c2ccccn2)cc1 | -34 | 2 | 99 | 60* | 2
O=C(c1ccc(Cl)c(NC2=NC3CS(=O)(=O)CC3S2)c1)N1CCN(c2ccccc2)CC1 (stereo not drawn) | 30 | -15 | 88 | -3 | 0
Cc1cccc(C)c1NC(=O)CN(C)CC(=O)Nc1cc(Cl)ccc1C#N | 0 | -8 | 90 | -8 | ·
O=C1OC(c2ccc(F)cc2)=N/C1=C\C=C/c1ccccc1 | -4 | -8 | 100 | 44 | 3
CN(CC(=O)Nc1ccccc1C(F)(F)F)C(=O)Cn1c(=O)oc2ccccc21 | -7 | -8 | 99 | 6 | 1
Cn1c(CNC(=O)C(Cc2ccccc2)NC(=O)c2cccc(F)c2)cc(=O)n(C)c1=O (stereo not drawn) | -14 | 4 | 92 | 4 | ·
COc1cccc(C(=O)Nc2ncc3c(n2)CC(C)CC3=O)c1 (stereo not drawn) | 6 | -10 | 96 | 62* | 0
O=C(O)c1cccc(S(=O)(=O)N2CCCC(c3nc4c(nnn4Cc4ccccc4Cl)c(=O)[nH]3)C2)c1 (stereo not drawn) | 1 | 0 | 98 | 14 | ·
CCC(C)NC(=O)Cn1cc2c(n1)CCC(C)C2 (stereo not drawn) | -7 | -8 | 100 | 7 | ·
Cc1cc(/C=N\NC(=O)c2cccs2)c(C)n1-c1ccc2ncccc2c1 | 2 | 4 | 100 | 93* | 0
Clc1ccc(Cl)c(OCCN2CCOCC2)c1 | -3 | -6 | 91 | -15 | ·
Cc1ccc(CN2CCC(n3nccc3NC(=O)CCOc3ccccc3)CC2)cc1C | 9 | -2 | 95 | 106* | 2
CCN1CCC2(CC1)N=C(c1ccc(F)cc1)C(=S)N2 | -16 | -5 | 99 | 16 | ·
CCNC(=O)C1CC(=O)N(CCCc2ccccc2)C(=Nc2ccccc2)S1 (stereo not drawn) | 16 | 8 | 98 | 1 | ·
Cc1ccc(S(=O)(=O)N2[C@@H](c3ccc4c(c3)OCO4)C(C(=O)O)=C[C@H]2C(C)(C)C)cc1 | 10 | · | 103 | -16 | ·
CCOc1ccc(NC(=O)COC(=O)c2c(OC)cccc2OC)cc1 | 3 | -11 | 99 | -6 | -16
O=C1CN(C(=O)COC(=O)COc2ccccc2)c2ccccc2N1 | -15 | · | 93 | 9 | ·
O=[N+]([O-])c1ccccc1Oc1ncccc1[N+](=O)[O-] | -6 | -8 | 96 | 72* | 10
O=C(OCn1ncc(Br)c(Br)c1=O)c1ccc(F)cc1 | 11 | -88 | 83 | 39 | ·
NC(=O)c1ccc(NC(=O)C2COc3ccccc3O2)cc1 (stereo not drawn) | 1 | 13 | 96 | 15 | ·
SMILES | GASC-1 inh | PolyA inh | ABCB6 inh MLPCN | VLA-4 inh | VLA-4 mod pick
COc1ccc(-c2cc(C3CCN(c4ccc(C(C)=O)cc4[N+](=O)[O-])CC3)[nH]n2)cc1 | -1 | -3 | 90 | 59* | 16
CNC(=O)N(O)C1N(/N=C/c2cccnc2)C(=S)SC1(C)C (stereo not drawn) | -2 | 13 | 88 | 10 | ·
CCC1CCCN1Cn1cnc2c([nH]c3ccc(OC)cc32)c1=O (stereo not drawn) | 1 | 1 | 97 | 4 | -13
Cc1ccccc1NC(=S)N1CCOCC1 | 0 | -17 | 101 | 11 | ·
COc1ccc(Cl)cc1Cn1c(C)c(C(=O)NCc2ccc3c(c2)OCCO3)sc1=O | · | · | 100 | · | ·
CCc1ccc([C@H]2C(C(=O)O)=C[C@@H](C(C)(C)C)N2S(=O)(=O)c2ccc(C)cc2)cc1 | · | · | 92 | 26 | 1
CCOC(=O)C1CCN(C2CC(=O)N(c3ccc(OCC)cc3)C2=O)CC1 (stereo not drawn) | -5 | 8 | 89 | -11 | -6
Nc1nc(F)nc2c1ncn2[C@@H]1O[C@H](CO)[C@@H](O)[C@H]1O | -33 | -20 | 103 | 6 | 1
COc1cc2c(cc1NC(=O)c1ccc(C(C)(C)C)cc1)CCCC2 | -22 | 12 | 108 | 82* | 15
CC(C)Oc1cccc(C(=O)C2CCCN(S(=O)(=O)C(C)C)C2)c1 (stereo not drawn) | -4 | -31 | 103 | 11 | ·
COC(=O)c1cn(CC(=O)Nc2ccccc2C)c2ccccc12 | 9 | 17 | 94 | 21 | 4
CCOc1cc(NC(=S)NCCCOC)c(OCC)cc1NC(=O)c1cccs1 | 14 | -13 | 102 | -2 | ·
CCn1c(SCc2c(Cl)cccc2Cl)nnc1-c1nn(-c2ccccc2)ccc1=O | -1 | 1 | 93 | -1 | ·
COc1ccc(-c2nnc3ccc(SCC(=O)N4CCCC4)nn23)cc1 | -12 | -19 | 96 | 10 | ·
CCNC(=O)C1(C)CCCN(C(=O)c2cc(C)n(C(C)(C)C)n2)C1 (stereo not drawn) | · | · | 96 | · | ·
CC1(OC(=O)CCc2ccccc2)C(=O)C=C2C=C(c3ccc(C#N)cc3)N(C3CC3)C=C2C1=O (stereo not drawn) | 1 | 1 | 105 | 36 | ·
CCCC[C@@H]1C=C(C(=O)O)[C@H](c2ccc3c(c2)OCO3)N1S(=O)(=O)c1ccc(C)cc1 | -28 | · | 99 | 6 | -3
CCOC(=O)C1CCN(C(=O)CCc2ccc(S(=O)(=O)NC(C)C)cc2)CC1 | 2 | 23 | 100 | -2 | ·
CC(=O)N[C@H](Cc1c[nH]c2ccccc12)C(=O)O | 32 | 9 | 100 | 50* | 2
O=C(NNc1ncnc2c1cnn2-c1cccc(Cl)c1)c1ccco1 | 4 | -21 | 101 | 9 | ·
CC(CCc1ccccc1)NC(=O)CCN1N=C(c2ccccc2)CCC1=O (stereo not drawn) | 1 | -11 | 95 | 2 | ·
CC1CCN(C(=O)CSc2nnc(Cc3cc(=O)[nH]c(=O)[nH]3)n2-c2ccc(Cl)cc2)CC1 | -4 | 0 | 106 | -59 | 11
COc1ccc(C2C(C#N)=C(N)N(N(C)C)C3=C2C(=O)CC(C)(C)C3)cc1 (stereo not drawn) | -2 | -19 | 91 | 4 | ·
CCOc1ccc(-n2ccnc(SCC(=O)NC3CCCC3)c2=O)cc1 | 2 | 4 | 99 | -2 | ·
